The structures appear in SMILES notation. Compounds without any hit were thinned out: in the full panel of roughly 83,000, 20% have a hit.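 Values shown are percent growth following 48 h exposure of cells in 96-well plates to a single concentration of compound; below 10 was considered active.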 A number with no mark means an inactive call. Active and inactive are the calls of the source.

The subject of this assay is RPMI-8226 leukemia. As to the kind of experiment: NCI-60 one-dose screen, 48 h (100 = growth as untreated, 0 = no growth, -100 = all killed). The settings on record: 10 µM unless noted. Here is the method:
Growth inhibition of the RPMI-8226 human tumor cell line is measured as a screen for anti-cancer activity. Cells are grown in 96 well plates and exposed to the test compound for 48 hours. Compounds are tested at a single concentration, which is 10^-5 M for most compounds. The reported endpoint is percent growth (GI% or GIPRCNT), where numbers from 0 - 100% represent growth inhibition, and numbers from -100% - 0 represent cell death. For example, a value of 40 represents 60% growth inhibition. A value of 0 means no net growth occurred over the course of the experiment. A value of -40 indicates 40% of cells at the beginning of the experiment died by the end of the experiment. A value of -100 means all cells are dead at the end of the experiment.
NCI-60 Human Tumor Cell Lines Screen was performed using the standard one-dose NCI protocol, which is described in more detail at https://dtp.cancer.gov/discovery_development/nci-60/default.htm.
Compounds with GIPRCNT values below 10 were considered active. Activity score was based on GIPRCNT using the following formula: […]
Score is 0 for GIPRCNT values of 100 or above, 50 for GIPRCNT values of 0, and 100 for GIPRCNT values of -100.
Turning to `COc1ccc2c(c1)/C(=N/c1n[nH]c(=S)s1)C(=O)N2`, the growth is 54.1%.

As for `C#CCO[C@H]1CC(CC#C)(CC#C)C(=O)[C@@H]2[C@H]1[C@H]1C[C@@H]3[C@@]4(C)CCC[C@@](C)(C(=O)OC)[C@@H]4CC[C@@]23C=C1C(C)C`, the growth was 54.2%.

On to `Cc1cc(Nc2ccc(C(=O)N3CCCC3)cc2)nc(NCCCNc2ccnc3cc(Cl)ccc23)n1`, for which the growth is 74.8%.

Consider `CN1CCN(CC(=O)Nc2ccc3ncnc(Nc4ccc(Oc5cccc(C(F)(F)F)c5)c(Cl)c4)c3c2)CC1`, for which the growth is -12.7% (active).

For the compound `Clc1ccc(-c2cc(-c3ccccc3)nc(NCCNc3ccnc4cc(Cl)ccc34)n2)cc1`, the growth is -25.3% (active).

As to `COc1ccc(C2CC(c3cc(OC)c(OC)c(OC)c3)=NO2)cc1OCCCCOc1cc2c(cc1OC)C(=O)N1CCC[C@H]1C=N2` (stereo not given in full), the growth is 17.1%.

With `COc1cccc(C(=O)NNc2nc(Cl)nc(Cl)n2)c1`, the growth is 95.7%.

As for `COc1cc(OC)c(C(=O)C(CN(C)C)CN(C)C)cc1OC`, the growth was -18.1% (active).

For `Cc1ccc(/C=C/C(=O)c2cccc(OCCCOc3cccc(C(=O)/C=C/c4ccc(C)cc4)c3)c2)cc1`, the growth was -0.643% (active).

Take `N#Cc1c(-c2ccccc2)nc(SCC(O)CN2CCOCC2)nc1N1CCOCC1` (stereo not given): the growth is 105%.

On to `COc1cc2c(cc1OCCCCN1CCN(C(=S)SCCC(C#N)(c3ccccc3)c3ccccc3)CC1)N=C[C@@H]1CCCN1C2=O`, for which the growth was -18% (active).

In the case of `O=C1/C(=C\c2ccccn2)c2ccccc2N1c1c(Cl)cccc1Cl`, the growth is -12.5% (active).

Regarding `C=C(C)[C@@H]1CCC[C@]2(C(=O)N3CCN(C)CC3)CC[C@]3(C)[C@@H](CC[C@@H]4[C@@]5(C)CC/C(=N\NC(=O)c6ccncc6)C(C)(C)[C@@H]5CC[C@]43C)[C@@H]12`, the growth is 78.2%.

On to `Nc1nc2c(c3ncccc13)C(c1cccc(Cl)c1)Cc1ncccc1-2` (stereo not given), for which the growth is 32.4%.

Consider `Fc1cccc(-c2ccc3c(c2)C2(CCNCC2)CN3)c1`, for which the growth is 95.7%.

Take `O=S(=O)(Nc1cc(Sc2cccc3cccnc23)c(O)c2ccccc12)c1ccccc1`: the growth is -4.98% (active).

`CSc1nc(C)c([N+](=O)[O-])c(N)n1`: the growth is 78.4%.

Take `O=C(CCSc1nnc2n(Cc3ccccc3)c(=O)c3c4c(sc3n12)CCCC4)N1CCN(c2ccccc2)CC1`: the growth is 112%.

As to `COc1ccc2c(c1)c(-c1nc(-c3c[nH]c4ncccc34)cs1)cn2CCCN1CCOCC1`, the growth is 0.661% (active).

`C=C1C(=O)O[C@H]2[C@H]1CC/C(COC(=O)c1cc3cc(Cl)ccc3[nH]1)=C\CC[C@@]1(C)O[C@@H]21`: the growth is -29.9% (active).

On to `C=C(CNCCc1ccc(O)cc1)[C@@H]1CC[C@]2(CO)CC[C@]3(C)[C@H](CC[C@@H]4[C@@]5(C)CCC(=O)C(C)(C)[C@@H]5CC[C@]43C)[C@@H]12`, for which the growth is -12.2% (active).

With `O=C1NC(=O)/C(=C/c2c(-c3ccccc3)nc3sc(COc4ccccc4)nn23)S1`, the growth was 84.4%.

As for `COC(=O)c1c2c(c(C)[n+]([O-])c1C)C(=O)C(NCc1ccc(OC)cc1)=CC2=O`, the growth is 23.6%.

Consider `Nc1nc(NC(=O)Nc2ccc(C(=O)O)cc2)nn1-c1ccc(S(N)(=O)=O)cc1`, for which the growth is 102%.

Consider `CCOC(=O)c1cnc2c(N=Nc3ccc(OC)cc3)c(N)nn2c1N`, for which the growth is 104%.

Consider `CCN1C(=O)N(CC)C2C1NN=c1s/c(=C3\C(=O)N(CCC(C)C)c4ccccc43)c(=O)n12` (stereo not given), for which the growth was 17%.

Turning to `O=C(Cc1ccc(NC(=O)c2cccc(Cl)c2)cc1)NCc1ccccc1`, the growth is 65.8%.

On to `NS(=O)(=O)c1ccc(-c2cc(-c3nnc(SCC(=O)Nc4ccc(C(=O)/C=C/c5ccc(Cl)cc5)cc4)n3-c3ccccc3)c3ccccc3n2)cc1`, for which the growth is 10.7%.

On to `COc1ccc(/C=C/C(c2cc(OC)c(OC)c(OC)c2)n2cncn2)cc1` (stereo not given), for which the growth was 50.8%.

For `COc1ccc(-c2nc(/C=C3\C(=O)N(C)c4ccccc43)c3ccccn23)cc1`, the growth is 104%.

As for `C[C@H](CCCC(=O)NCC#CCN1CCN(C)CC1)[C@H]1CC[C@H]2[C@@H]3CC[C@@H]4CC(=O)CC[C@]4(C)[C@H]3CC[C@]12C`, the growth is 86.7%.

For `Cc1ccc(C2CC(c3nc(-c4ccc(Cl)cc4)oc3C)=NN2C(=O)c2ccncc2)cc1` (stereo not given), the growth was 83.2%.

In the case of `COc1cccc(-c2cc(-c3cccc(Cl)c3)c(C#N)c(=O)[nH]2)c1`, the growth was 64.3%.

On to `CN1CCN(CCOc2ccc(-c3cnc4c(-c5ccc(F)cc5)cnn4c3)cc2)CC1`, for which the growth is 27%.

As to `CC1(C)NCCC[C@]2(C)[C@H]3CC[C@H]4[C@H]5[C@H](C(=O)/C=C/c6cccnc6)CCC[C@]5(CO)CC[C@@]4(C)[C@]3(C)CC[C@@H]12`, the growth is 13.1%.

For the compound `Cc1ccc(S(=O)(=O)N2CCC(=O)c3ccccc32)cc1`, the growth is 106%.

For the compound `O=C1c2cccc3cccc(c23)C(=O)N1C/C=C/c1ccc2c3c(cccc13)C(=O)N(CCO)C2=O`, the growth was 74%.

Take `S=C(c1ccc2c(c1)OCO2)N1CCN(c2cccc(Cl)c2)CC1`: the growth is 24.6%.

`COCCn1cc(-c2csc(-c3c[nH]c4ccc(Br)cc34)n2)c2cccnc21`: the growth is 22.2%.

Regarding `Cc1ccc(-c2nc(/C=C3/C(=O)Nc4ccc(F)cc43)c3ccccn23)cc1`, the growth is 89.7%.

Source of the values: PubChem BioAssay (NCI).
